Screens (PubChem BioAssay)
Cycloheximide cs = counter-screen hit for Shiga toxin inhibitors, cycloheximide; AID 2314; max response, %; cell reporter, cycloheximide protein synthesis inhibition counterscreen; actives 12% (n = 300,000); in the data active = max response mostly above about 13%, no sharp cut-off; inactive = mostly below about 14%; also: read at 38.3 µM for the half of the compounds with a filed dose; 0% is about no effect
Shiga toxin inh = Shiga toxin inhibition | Vero cells, Shiga toxin protein synthesis inhibition reporter | inhibition, % at 38.7 µM | actives 9.2% (n = 290,000); in the data active = inhibition mostly above about 28%, no sharp cut-off; inactive = mostly below about 43%; also: 0% is about no effect
AmpC inh detg = blocks E. coli AmpC beta-lactamase in detergent assay; P00811; AmpC hydrolysis of nitrocefin, absorbance 480 nm, 0.01% Triton; Potency, µM (top dose mostly 114 µM), for inactives: at the top dose activity change, negative = inhibition, usual class: inhibitors; actives 0.041% (n = 370,000); AID 485294;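 also: potency is read from the fitted curve at half-maximal effect; 0% = no-compound wells and -100% = no-enzyme wells; nearly all actives have a fitted effect of over 25% in size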
Target sequence (P00811 whole entry, looked up): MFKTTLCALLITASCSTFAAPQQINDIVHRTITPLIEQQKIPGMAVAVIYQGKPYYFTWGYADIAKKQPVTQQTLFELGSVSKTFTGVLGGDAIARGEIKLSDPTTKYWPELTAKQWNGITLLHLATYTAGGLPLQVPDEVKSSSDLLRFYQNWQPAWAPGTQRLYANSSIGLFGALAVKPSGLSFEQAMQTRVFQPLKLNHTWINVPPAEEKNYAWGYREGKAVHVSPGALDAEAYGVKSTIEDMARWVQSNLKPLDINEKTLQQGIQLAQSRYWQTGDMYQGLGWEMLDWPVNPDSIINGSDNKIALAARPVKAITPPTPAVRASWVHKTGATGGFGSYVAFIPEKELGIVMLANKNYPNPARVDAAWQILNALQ
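20 mM phosphate pH 7.0 + 0.01% (detergent screen) or 0.0001% Triton X-100; 5.3 nM AmpC reagent; cpd preinc 15 min RT; nitrocefin (800 uM stock) to start; A480 q20 s × 4 min; Activity was normalised to no-enzyme and no-compound control wells.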
AmpC inh no detg = blocks E. coli AmpC beta-lactamase in detergent-free assay; Potency, µM (top dose mostly 57.1 µM), for inactives: top-dose activity change, negative = inhibition, actives largely listed as inhibitors; actives 0.52% (n = 330,000); AmpC nitrocefin hydrolysis, absorbance 480 nm, 0.0001% Triton;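 also: potency is read from the fitted curve at half-maximal effect; plate controls were no compound for no effect and no enzyme for full effect; nearly all actives have a fitted effect of over 20% in size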
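AmpC (5.3 nM in the dispensed reagent) in 20 mM phosphate pH 7.0 with 0.01% (detergent screen) or 0.0001% Triton X-100 was preincubated with compounds for 15 min at room temperature. Nitrocefin was then added from an 800 uM solution, and hydrolysis was followed at 480 nm.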
NS1 function inh = inhibitors of influenza NS1 protein function; Potency, µM (titrated, usually from 46.1 µM), without a hit: at the highest dose activity, positive = more growth; actives 0.4% (n = 270,000); AID 2326; calls by dose curve; also: potency is read from the fitted curve at half-maximal effect; actives are rising curves; nearly all actives have a fitted effect of over 50% in size
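A cell-based growth assay was used: compounds that relieve NS1-induced slow growth of budding yeast raise OD600. Assay medium was yeast nitrogen base with ammonium sulphate and -URA supplement, pH 6.0, with 2% galactose.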
* = called active by the depositor; [ ] = remark or other dose. Many of the other results were omitted from the sample, so hits are more common in it than they were. Unless noted, calls follow the shape of the dose curve; as a rule, active = well fitted curve in the direction sought with a large enough effect; inconclusive = small, poorly fitted or top-dose-only effect, or another doubt; inactive = no such curve, though single readings can be large; an effect the other way counts as inactive or inconclusive.

Results for O=C1c2ccccc2C(=O)C1c1ccc(O)cc1 ?
Cycloheximide cs: 28*; Shiga toxin inh: 70*; AmpC inh detg: -2%; AmpC inh no detg: -30%

What do the screens show for `O=C(COc1ccccc1)Nc1ccc2[nH]ncc2c1`?
Cycloheximide cs: -1; Shiga toxin inh: -3; AmpC inh detg: -15%; AmpC inh no detg: -16%; NS1 function inh: 7%

How did CCOC(=O)CNc1ccc(C(=O)OCC)cc1[N+](=O)[O-] do in these assays?
Cycloheximide cs: 4; Shiga toxin inh: -9; AmpC inh detg: -8%; AmpC inh no detg: -13%; NS1 function inh: 5%

Results for O=C(Nc1nnc(-c2ccccc2F)s1)C1CCCO1 (stereo not drawn) ?
Cycloheximide cs: 39*; Shiga toxin inh: 64*; AmpC inh detg: -7%; AmpC inh no detg: -15%; NS1 function inh: -2%

How did CC1(CC(=O)N/N=C/c2ccc(-c3ccc(Cl)cc3)o2)OCCO1 do in these assays?
Cycloheximide cs: 15*; Shiga toxin inh: 13; AmpC inh detg: -3%; AmpC inh no detg: 30%; NS1 function inh: -5%

Results for O=C(Nc1ccccc1)N1CC=C(c2ccc(F)cc2)CC1 ?
Cycloheximide cs: 52*; Shiga toxin inh: 95*; AmpC inh detg: 1%; AmpC inh no detg: -37%; NS1 function inh: -31%

Results for Clc1cccc(Cl)c1Cn1cnc2c(NCc3ccco3)ncnc21 ?
Cycloheximide cs: -6; Shiga toxin inh: -19; AmpC inh detg: 13%; AmpC inh no detg: -3%; NS1 function inh: -15%

What do the screens show for `COc1ccccc1C(=O)NC(=O)COC(=O)c1cccc(NC(C)=O)c1`?
Cycloheximide cs: 28*; Shiga toxin inh: 10; AmpC inh detg: 4%; AmpC inh no detg: 2%; NS1 function inh: -13%

How did CCOc1ccc(/C=N/NC(=O)CNC(=O)c2ccc(S(=O)(=O)N3CCOCC3)cc2)cc1 do in these assays?
Cycloheximide cs: -6; Shiga toxin inh: -17; AmpC inh detg: 0%; AmpC inh no detg: 19%; NS1 function inh: -8%

Results for c1ccc2c(-c3nc4ncccc4o3)cccc2c1 ?
Cycloheximide cs: 20*; Shiga toxin inh: 34; AmpC inh detg: -12%; AmpC inh no detg: -24%; NS1 function inh: -81%

Results for O=C(N/N=C/c1ccc(OCC(=O)N2CCCCC2)cc1)c1ccccc1 ?
Cycloheximide cs: 30*; Shiga toxin inh: 40; AmpC inh detg: -1%; AmpC inh no detg: -10%; NS1 function inh: 8%

How did COc1ccccc1N1CCN(Cc2cc(=O)n3ccsc3n2)CC1 do in these assays?
Cycloheximide cs: -2; Shiga toxin inh: -10; AmpC inh detg: -5%; AmpC inh no detg: -23%; NS1 function inh: 9%

Results for COc1ccc(C[C@@H]2C(=O)N[C@H](C)C(=O)N(C)[C@@H]3Cc4ccc(cc4)Oc4cc(ccc4O)C[C@H](C(=O)N[C@@H](C)C(=O)N[C@H](C)C(=O)N2C)N(C)C3=O)cc1 ?
NS1 function inh: -5%

How did CCOc1ccc(N2CC(NC(=O)c3ccc(S(=O)(=O)N4CCOCC4)cc3)CC2=O)cc1 (stereo not drawn) do in these assays?
AmpC inh detg: 0%

What do the screens show for `COc1ccc(Nc2c([N+](=O)[O-])ccc3c2=NC2(CCCCC2)N=3)cc1`?
Cycloheximide cs: 4; Shiga toxin inh: 9; AmpC inh detg: -4%; AmpC inh no detg: -4%

Results for CCCOC(=O)c1ccc(NC(=O)COC)cc1 ?
Cycloheximide cs: 30; Shiga toxin inh: 50*; AmpC inh detg: -3%; AmpC inh no detg: -17%; NS1 function inh: -31%

Results for Cc1ccc(OCCNC(=O)C(C)SCC(=O)Nc2ccc(F)cc2)cc1 (stereo not drawn) ?
AmpC inh no detg: 12%

What do the screens show for `COc1ccccc1NC(=O)Nc1ccnn1C1CCN(C(=O)c2cscn2)CC1`?
Cycloheximide cs: 32*; Shiga toxin inh: 29; AmpC inh detg: 1%; AmpC inh no detg: 3%; NS1 function inh: -13%

What do the screens show for `CCCCSc1nnc(-c2ccc(OC)cc2)n1C`?
Cycloheximide cs: 65*; Shiga toxin inh: 60*; AmpC inh detg: inconclusive; AmpC inh no detg: -6%; NS1 function inh: -8%

What do the screens show for `CC(NC(=S)NC1CCCCC1)c1ccc(C(C)(C)C)cc1` (stereo not drawn)?
Cycloheximide cs: 5; Shiga toxin inh: 1; AmpC inh detg: -9%; AmpC inh no detg: -44%; NS1 function inh: -71%

What do the screens show for `Cc1ccc(NC2=CC(=O)CC(C)(C)C2)c(N)c1`?
Cycloheximide cs: 60*; Shiga toxin inh: 128*; AmpC inh detg: inconclusive; AmpC inh no detg: -1%; NS1 function inh: inconclusive

Results for Cc1ccc(CNC(=O)C(C(C)C)N2Cc3ccccc3C2=O)cc1 (stereo not drawn) ?
AmpC inh detg: 19%

Results for c1ccn2c(c1)nc1c2nc2ccccn21 ?
Cycloheximide cs: 7; Shiga toxin inh: 28; AmpC inh detg: -17%; AmpC inh no detg: -15%; NS1 function inh: -12%

How did Cc1cccc(-c2noc(CN(C)C(=O)COc3ccccc3)n2)c1 do in these assays?
Cycloheximide cs: 9; Shiga toxin inh: 15; AmpC inh detg: 1%; AmpC inh no detg: 27%; NS1 function inh: -25%

Results for O=C(COC(=O)c1c2c(nc3ccccc13)/C(=C/c1ccco1)CC2)NC1CCCC1 ?
Cycloheximide cs: -2; Shiga toxin inh: -8; AmpC inh detg: -11%; AmpC inh no detg: 18µM*; NS1 function inh: 23%

Results for CCc1nc(SCc2ccc(Br)cc2)n[nH]1 ?
Cycloheximide cs: 26*; Shiga toxin inh: 116*; AmpC inh detg: 0%; AmpC inh no detg: -28%; NS1 function inh: -33%

What do the screens show for `Nc1ccc2nc3c(c(Cl)c2c1)CCCC3`?
Cycloheximide cs: 29*; Shiga toxin inh: 28; AmpC inh detg: -3%; AmpC inh no detg: 12%; NS1 function inh: -8%

How did COc1ccc(C(=O)Oc2c(CN3CCOCC3)cc(Cl)c3cccnc23)cc1 do in these assays?
Cycloheximide cs: 6; Shiga toxin inh: -16; AmpC inh detg: 0%; AmpC inh no detg: 46%; NS1 function inh: -22%

How did CC(C(=O)Nc1ccc(C(=O)O)cc1)N1C(=O)c2ccccc2C1=O (stereo not drawn) do in these assays?
Cycloheximide cs: -1; Shiga toxin inh: -4; AmpC inh detg: inconclusive; AmpC inh no detg: -15%; NS1 function inh: 14%

Results for CC(C)Oc1ccc(/C(O)=C2/C(=O)C(=O)N(CCN3CCOCC3)C2c2ccccc2)cc1 (stereo not drawn) ?
Cycloheximide cs: 25*; Shiga toxin inh: 112*; AmpC inh detg: -6%; AmpC inh no detg: -28%; NS1 function inh: -1%

Results for CCN(CC)C(=O)c1sc2c(c1C)c(=O)n(-c1ccc(OC)cc1OC)c(=O)n2CC(=O)Nc1ccccc1 ?
AmpC inh detg: -7%

What do the screens show for `C=C1c2ccccc2NC(=S)N1Cc1ccc2c(c1)OCO2`?
Cycloheximide cs: 41*; Shiga toxin inh: 65*; AmpC inh detg: -2%; AmpC inh no detg: -18%[11.4 µM]

How did CN(C)c1ccc(N=C/C=C2\N(C)c3ccccc3C2(C)C)cc1 do in these assays?
Cycloheximide cs: 68*; Shiga toxin inh: 167*; AmpC inh detg: -5%; AmpC inh no detg: -8%; NS1 function inh: -6%

What do the screens show for `O=c1c(CN2CCN(c3ccccn3)CC2)coc2ccccc12`?
Cycloheximide cs: 66*; Shiga toxin inh: 87*; AmpC inh detg: 0%; AmpC inh no detg: -8%; NS1 function inh: 12%

How did COc1ccccc1N1CCN(c2cc(C)nc3nc(-c4ccc(Cl)cc4)nn23)CC1 do in these assays?
AmpC inh detg: 3%
